# A selection: hits, their analogues and other compounds. The true share with any hit is near 3.1%.
# Neddyl block = inhibitors of cullin neddylation, primary screen, biochemical, TR-FRET, uHTS, NAE and Ubc12; AID 651699, 2012; NEDD8-conjugating enzyme Ubc12 (Homo sapiens) + NEDD8-activating enzyme E1 regulatory …; hit rate 0.58% among 360,000; calls only at 25 µM; in the data active = inhibition above about 36%
# Target sequence (P61081 whole entry, looked up): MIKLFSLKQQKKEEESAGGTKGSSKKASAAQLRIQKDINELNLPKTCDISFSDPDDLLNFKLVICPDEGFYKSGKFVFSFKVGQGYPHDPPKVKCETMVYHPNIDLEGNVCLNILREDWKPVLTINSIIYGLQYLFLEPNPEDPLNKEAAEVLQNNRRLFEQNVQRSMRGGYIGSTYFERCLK
# Target sequence (Q13564 whole entry, looked up): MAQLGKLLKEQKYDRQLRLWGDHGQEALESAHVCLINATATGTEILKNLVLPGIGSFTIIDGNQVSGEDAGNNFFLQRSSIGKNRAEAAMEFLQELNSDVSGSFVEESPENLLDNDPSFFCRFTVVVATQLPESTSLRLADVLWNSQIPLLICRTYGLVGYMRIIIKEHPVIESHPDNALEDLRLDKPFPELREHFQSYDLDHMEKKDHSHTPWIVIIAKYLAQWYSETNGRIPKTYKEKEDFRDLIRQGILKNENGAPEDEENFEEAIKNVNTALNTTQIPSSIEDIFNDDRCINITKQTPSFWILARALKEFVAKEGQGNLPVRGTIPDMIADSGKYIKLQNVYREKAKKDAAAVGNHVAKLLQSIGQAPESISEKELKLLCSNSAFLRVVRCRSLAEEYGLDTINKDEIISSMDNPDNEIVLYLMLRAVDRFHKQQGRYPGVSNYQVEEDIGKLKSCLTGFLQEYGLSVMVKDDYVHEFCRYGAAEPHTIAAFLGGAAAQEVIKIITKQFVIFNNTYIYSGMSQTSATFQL
# KLK7 zymogen act = proKLK7 zymogen activators, primary screen, biochemical, fluorescence intensity; purified proKLK7, EDANS-DABCYL substrate fluorescence; 100% is mature enzyme control, 0% vehicle; activation, % at 7 µM; hit rate 0.9% among 370,000;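 active = activation above the mean of all tested compounds plus 3 SD, computed per campaign excluding outliers beyond control limits, cut at about 13% in these data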
# Rin1-Abl PPI inh = inhibitors of Rin1-Abl protein binding, primary screen, biochemical, TR-FRET; hit rate 0.4% among 360,000; AID 588664, 2011; inhibition, % at 7.35 µM; in the data active = inhibition above about 5%, passing the limit was not always enough
# UHRF1 MBD2 ctr = UHRF1 methylated DNA binding inhibitors, primary screen, counter-screen for MBD2 inhibitor project, biochemical, TR-FRET, human UHRF1, single concentration; hit rate 0.75% among 370,000; UHRF1 binding to methylated oligo; AID 687016, 2013; E3 ubiquitin-protein ligase UHRF1 (Homo sapiens), Q96T88; inhibition, % at 4.4 µM; in the data active = inhibition above about 21%;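 note: UHRF1 SRA domain binding a hemimethylated CpG hairpin DNA probe; 0% = median of test compound wells and 100% = reference inhibitor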
# LEDGF integ inh = blockers of LEDGF/p75-dependent integrase strand transfer – biochemical, TR-FRET, high throughput, primary screen. inhibition, % at 3.7 µM. hit rate 0.64% among 370,000. HIV-1 integrase (with human LEDGF/p75). TR-FRET IN-LEDGF/p75 DNA integration, Eu/Cy5;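 active = inhibition above the screen-wide mean plus 3 SD, cut at about 13% in these data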;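 note: signal is the Cy5 over europium emission ratio at 671 and 618 nm; 0% = plate median of compound wells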
# MBD2 inh = inhibitors of MBD2 binding to methylated DNA, primary screen, biochemical, TR-FRET, DNA-binding domain, human; MBD2 binding to methylated oligonucleotide; hit rate 0.31% among 370,000; AID 686964, 2013; inhibition, % at 4.4 µM; in the data active = inhibition above about 13%
# Neddyl conf = blockade of NEDD8 conjugation to cullin – biochemical, TR-FRET, single concentration, confirmation; calls only at 25 µM; TR-FRET cullin neddylation biochemical assay; AID 652217, 2013; shares compounds with Neddyl block; hit rate 13% among 1,800; in the data active = inhibition above about 40%;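 note: neddylation substrate is the cullin 1 ring ligase complex with SKP2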
# KLK7 act conf = proKLK7 zymogen activators, confirmation, biochemical, fluorescence intensity, triplicate; shares compounds with KLK7 zymogen act; purified proKLK7, EDANS-DABCYL substrate fluorescence; scaled: vehicle 0, mature enzyme 100; activation, % at 7 µM; hit rate 68% among 3,200; AID 686949, 2013;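 active = activation, as change over the incubation, above the mean of all tested compounds plus 3 SD, cut at about 13% in these data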
# EDANS interfere = EDANS-DABCYL substrate optical interference, artefact control for kallikrein-7 zymogen activator project, biochemical, fluorescence intensity, high throughput | no enzyme, 4 h; solvent 0%, active enzyme control 100% | shares compounds with KLK7 zymogen act | AID 686952, 2013 | activation, % at 7 µM | hit rate 80% among 3,200;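 active = activation above the all-compound mean plus 3 SD, ignoring values outside control-based bounds, cut at about 4.8% in these data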;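 note: value is the 4 h activation minus the activation read at time zero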
# * = called active by the depositor; i = inactive; x = no result given; + = active, no number.
SMILES,Neddyl block,KLK7 zymogen act,Rin1-Abl PPI inh,UHRF1 MBD2 ctr,LEDGF integ inh,MBD2 inh,KLK7 act conf,EDANS interfere,others
O=C(CN1c2cccc3cccc(c23)S1(=O)=O)N1CCCCC1,+,15*,-3,-3,0,1,12,13*,Neddyl conf=+
CCCCc1cc(=O)oc2c(CN(C)C)c(O)c(Cl)cc12,x,67*,-5,1,8,-2,65*,86*,
C[C@H](O)[C@@H]1C(=O)N2CCc3c([nH]c4ccccc34)[C@@H]2C[C@@H]1N(C)Cc1ccc(Cl)cc1,+,52*,-1,1,4,1,13*,13*,Neddyl conf=i
CCOC(=O)c1c(N)sc(N)c1C(=O)OCC,i,1,0,-1,0,-4,x,x,
O=C(COC(=O)Cc1c[nH]c2ccccc12)Nc1ccc(Cl)cc1,i,0,-4,-4,-1,5,x,x,
O=C1Nc2ccc(S(=O)(=O)NCCCO)c3cccc1c23,x,64*,-6,-4,-4,-1,83*,86*,
O=C(N=c1ccn(-c2nc3ccccc3nc2NS(=O)(=O)c2ccc(Cl)cc2)cc1)c1cccs1,i,0,0,0,4,-2,x,x,
O=C(CC(SCCO)c1ccc2c(c1)OCO2)c1ccco1 (stereo not drawn),i,17*,0,-2,0,-5,48*,46*,
CC(C)OCCCNC(=O)c1cc(-c2cccs2)nc2ccccc12,x,15*,2,-4,-5,-7,13*,13*,
O=C(CN1CCCCC1)NCC1(c2ccccc2)CCCC1,i,0,-3,-2,-3,2,x,x,
O=C(Cc1ccccc1)NC1CCCCN(Cc2cccc(Cl)c2)C1=O (stereo not drawn),x,1,x,-2,7,-8,x,x,
CCCCN(Cc1nc2ccccc2c(=O)[nH]1)C(=O)CN1C(=O)NC2(CCCCC2)C1=O,i,-1,4,1,-2,2,x,x,
CN1C(=O)c2cc(NS(C)(=O)=O)ccc2OC[C@H]2O[C@@H](CC(=O)NCc3ccc(-c4ccccc4)cc3)CC[C@@H]21,x,0,x,8,2,11,x,x,

# High-throughput results (PubChem)
